Screens as filed in PubChem.
In the library only some 3% were active in any assay of this set; here they are far more common.
LMP1 NFkB inh – Epstein-Barr LMP1 NF-kappaB reporter inhibition; inhibition, % at 12.5 µM; LMP1-induced NF-kappaB luciferase reporter cells, luminescence; 350,000 compounds, 0.69% hits; in the data active means inhibition above about 41%; inconclusive means no clear call, values can overlap the other calls;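 further: 0% = neutral control wells and 100% = reference inhibitor control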
MITF TRPM1 HTS – increases MITF-driven TRPM1 promoter luciferase signal; SK-MEL-5 TRPM1-promoter luciferase, 24 h; % of positive control, neutral wells = 0; activation, % at 12.5 µM; 300,000 compounds, 0.75% hits; AID 588334;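 active means mean activation of at least 80% with every replicate also reaching 80%; inconclusive means mean reaches 80% but some replicate falls short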;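 further: 0% = neutral control wells and 100% = parthenolide positive control wells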
TWEAK Fn14 block – TWEAK-Fn14 signaling inhibition. 360,000 compounds, 2% hits. TWEAK-stimulated Fn14 reporter cells, luciferase luminescence, 8 h. AID 1159606. inhibition, % at 10 µM; in the data active means inhibition above about 50%
TROY NFkB inh – inhibitors of TROY-dependent NF-kB signaling; Q293 LMP1-TROYcd NF-kB luciferase reporter, 4 h; inhibition, % at 10 µM; 360,000 compounds, 0.98% hits; AID 1347056;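 active means compounds whose plate-normalised and pattern-corrected inhibition of the luciferase reporter signal at the single screening dose is 50% or more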
MITF TRPM1 inh – reduces MITF-dependent TRPM1 promoter luciferase signal | 330,000 compounds, 0.83% hits | SK-MEL-5 TRPM1 promoter luciferase, 24 h | inhibition, % at 12.5 µM;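 active means mean inhibition across replicates of 60% or more, whatever share of single replicates reaches that level; inconclusive means some that reach 60%, reason not given; inactive means mean inhibition across replicates below 60%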
LGR2 inh – Drosophila LGR2 receptor signaling inhibition; HEK293 LGR2, CRE-luciferase, bursicon-stimulated, 4 h; inhibition, % at 9.99 µM; 380,000 compounds, 0.35% hits;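 active means drop in luminescence signal, shown as inhibition above about 50% in the replicate tests, limit read from the data, passing the limit was not always enough; inconclusive means probably only some replicates passing the limit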;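 further: agonist challenge used bursicon conditioned medium at about half maximal strength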
Active calls of the source: *.

`CCC(C)(C)C1CCc2[nH]nc(C(=O)NN)c2C1` (stereo not given) gave LMP1 NFkB inh -1, TWEAK Fn14 block 45, TROY NFkB inh 69* and MITF TRPM1 inh 1.
Screening C[C@@H]1CN([C@H](C)CO)S(=O)(=O)c2ccc(-c3cncnc3)cc2O[C@@H]1CN(C)C(=O)C1CCC1 returned LGR2 inh -1.
`COc1ccc(-c2ccc3oc(-c4ccc(OC)cc4)c(C#CCO)c3c2)cc1` gave LMP1 NFkB inh 16, MITF TRPM1 HTS -2, TWEAK Fn14 block 53*, TROY NFkB inh 39, MITF TRPM1 inh 1 and LGR2 inh 28.
`Cc1ccc(S(=O)(=O)N2CCN(C(=O)CSc3nccn3C)CC2)cc1` gave LMP1 NFkB inh 0, MITF TRPM1 HTS 3, TWEAK Fn14 block -23, TROY NFkB inh 60*, MITF TRPM1 inh -4 and LGR2 inh 1.
For O=C(C[C@@H]1CC[C@@H](NC(=O)c2ccc(F)cc2)[C@H](CO)O1)NCCc1ccncc1 the results were LGR2 inh -9.
`C[C@H](CO)N1C[C@H](C)[C@@H](CN(C)C)Oc2c(NC(=O)Cc3ccccc3)cccc2C1=O` gave LMP1 NFkB inh 44*, MITF TRPM1 HTS 7, TWEAK Fn14 block -27, TROY NFkB inh -3, MITF TRPM1 inh -5 and LGR2 inh -17.
For O=C1ON=C(c2ccc(Cl)c([N+](=O)[O-])c2)/C1=C/c1cccc([N+](=O)[O-])c1O the results were LMP1 NFkB inh 5, MITF TRPM1 HTS -3, TWEAK Fn14 block 8, TROY NFkB inh -14, MITF TRPM1 inh 10 and LGR2 inh 6.
Screening CC(=O)N(C)C[C@H]1[C@H](c2ccc(C3=CCCC3)cc2)[C@H](CO)N1CC1CC1 returned LGR2 inh 0.
Screening Cc1noc(C)c1S(=O)(=O)Nc1ccc2c(c1)CC(=O)N([C@H](C)CO)C[C@H](C)[C@@H](CN(C)S(=O)(=O)c1cccs1)O2 returned LGR2 inh -17.
Screening CO[C@H]1CN(C)C(=O)c2ccc(NC(=O)C3CC3)cc2OC[C@H](C)N(C(=O)c2cnccn2)C[C@@H]1C returned LGR2 inh -1.
`Clc1cccc(-c2cc3nc4c(c(N5CCOCC5)n3n2)CCCC4)c1` gave LMP1 NFkB inh -23, MITF TRPM1 HTS inconclusive, TWEAK Fn14 block 6, TROY NFkB inh 28 and MITF TRPM1 inh -76.
Screening COc1ccc(-c2nnc(SC(C)C(=O)NNC(=O)c3ccc(C)cc3)o2)cc1 (stereo not given) returned LMP1 NFkB inh 2, MITF TRPM1 HTS 3, TWEAK Fn14 block -1, TROY NFkB inh -1, MITF TRPM1 inh -1 and LGR2 inh 12.
Screening CCC(=O)c1ccc(O)cc1 returned LMP1 NFkB inh -1, MITF TRPM1 HTS 0, TWEAK Fn14 block 1, TROY NFkB inh -4, MITF TRPM1 inh -1 and LGR2 inh 3.
Screening CN1C(=O)N(CC(=O)N2CCN(S(=O)(=O)c3ccc4c(c3)CCC4)CC2)C(=O)C12CCCCC2 returned LMP1 NFkB inh -3, MITF TRPM1 HTS 3, TWEAK Fn14 block 10, TROY NFkB inh -10, MITF TRPM1 inh -1 and LGR2 inh 5.
For C=C(C(=O)c1ccccc1)C(C(=C)C(=O)c1ccccc1)c1ccc(OC)cc1 the results were LMP1 NFkB inh 17, TWEAK Fn14 block 93*, TROY NFkB inh 6 and MITF TRPM1 inh 82*.
For CCOC(=O)CN1C(=O)S/C(=C/c2cc(C)n(C)c2C)C1=O the results were LMP1 NFkB inh -9, MITF TRPM1 HTS 88*, TWEAK Fn14 block -17, TROY NFkB inh 8 and MITF TRPM1 inh -87.
Screening COc1ccc(NC(=O)N(C)C[C@@H]2OCCCC[C@@H](C)Oc3ccc(NS(=O)(=O)c4ccc(OC)cc4)cc3C(=O)N([C@@H](C)CO)C[C@@H]2C)cc1 returned LGR2 inh 5.
Screening CCCNC(=O)C[C@H]1CC[C@@H]2[C@H](COc3ccc(NC(=O)c4ccc5c(c4)OCO5)cc3C(=O)N2C)O1 returned LGR2 inh 0.
For COc1cccc(CNC(=O)Cn2nc(C)c3c(C)n(-c4ccc(C)cc4)nc3c2=O)c1OC the results were LMP1 NFkB inh -1, MITF TRPM1 HTS -19, TWEAK Fn14 block 13, TROY NFkB inh 7, MITF TRPM1 inh 19 and LGR2 inh 3.
CC(C)c1nnc(NC(=O)c2cc3ccccc3o2)s1 was read as LMP1 NFkB inh -11, MITF TRPM1 HTS 108*, TWEAK Fn14 block 35, TROY NFkB inh -14, MITF TRPM1 inh -108 and LGR2 inh -15.
Screening CCOc1ccccc1NC(=O)c1c(NC(=O)CCC(=O)O)sc2c1CCCCC2 returned LMP1 NFkB inh 9, MITF TRPM1 HTS -8, TWEAK Fn14 block -9, TROY NFkB inh -8, MITF TRPM1 inh 5 and LGR2 inh -32.
`COc1ccc2sc(N(CCCN(C)C)C(=O)c3ccc(S(=O)(=O)N4CCCc5ccccc54)cc3)nc2c1` gave LMP1 NFkB inh -17, MITF TRPM1 HTS -77, TWEAK Fn14 block -43, TROY NFkB inh -17, MITF TRPM1 inh 77* and LGR2 inh -8.
`CC(=O)c1ccccc1NC(=O)c1ccc2c(c1)NC(=O)C(C)S2` (stereo not given) gave LMP1 NFkB inh -35, MITF TRPM1 HTS 64, TWEAK Fn14 block -5, TROY NFkB inh -16, MITF TRPM1 inh -57 and LGR2 inh -29.
`CC(=O)N1CCN(c2ccc(NC(=O)c3ccc([N+](=O)[O-])o3)cc2Cl)CC1` gave LMP1 NFkB inh -26, TWEAK Fn14 block 29, TROY NFkB inh 8, MITF TRPM1 inh 95* and LGR2 inh 26.
`O=C(c1cccs1)N1CCn2c1nc1ccccc12` gave LMP1 NFkB inh -32, MITF TRPM1 HTS 82*, TWEAK Fn14 block -30, TROY NFkB inh -65 and MITF TRPM1 inh -81.
For O=C(Nc1ccccc1F)N[C@H]1CC[C@@H](CCNC(=O)C2CCC2)O[C@H]1CO the results were LGR2 inh 16.
`O=C(Nc1cccc(S(=O)(=O)Nc2ccc(Cl)cc2)c1)c1ccc(Cl)nc1` gave LMP1 NFkB inh 14, MITF TRPM1 HTS -30, TWEAK Fn14 block 80*, TROY NFkB inh 53*, MITF TRPM1 inh 35 and LGR2 inh 17.
COc1ccc(F)cc1-c1cc(NC=O)c2ncc(-c3cc(OC)c(OC)c(OC)c3)n2c1 was read as TWEAK Fn14 block 74*, TROY NFkB inh 47 and LGR2 inh 20.
Screening Cc1cc(C(=O)COC(=O)c2ccc(O)cc2)c(C)n1CC(F)(F)F returned LMP1 NFkB inh -6, TWEAK Fn14 block 11, TROY NFkB inh 1 and LGR2 inh -109.
Screening COc1ccc(CNC(=O)C[C@@H]2CC[C@H](NS(=O)(=O)c3cccc(OC)c3)[C@H](CO)O2)cc1 returned LGR2 inh 15.
For COC(=O)c1ccc(C(=O)NC(=S)Nc2nc3c(s2)CC(C)CC3)cc1 (stereo not given) the results were LMP1 NFkB inh 0, MITF TRPM1 HTS 16, TWEAK Fn14 block 109*, TROY NFkB inh 93*, MITF TRPM1 inh -21 and LGR2 inh -12.
